# DT40 TDP1 CPT: qHTS for Inhibitors of human tyrosyl-DNA phosphodiesterase 1 (TDP1): qHTS in cells in presence of CPT. chicken DT40 Tdp1-/-;hTDP1 cells + 20 nM CPT, ATP luminescence, 48 h. Potency, µM (top dose mostly 46.2 µM), for inactives: at the highest dose activity change, negative = growth inhibition, actives largely listed as inhibitors. 420,000 compounds, 12% hits. AID 686979, 2013; also: potency is read from the fitted curve at half-maximal effect; nearly all actives have a fitted effect of over 55% in size
#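 Chicken DT40 Tdp1-/- cells complemented with human TDP1, 400 cells/well, exposed to compounds plus 20 nM camptothecin for at least 48 h at 37 C; viability read as ATP content by CellTiter-Glo luminescence.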
# IL1B secr inh: qHTS for Inhibitors of Inflammasome Signaling: IL-1-beta AlphaLISA Primary Screen. THP-1 LPS/ATP IL-1B secretion, AlphaLISA, 16 h; stronger effect = lower value. activity change, % at 57.5 µM. 360,000 compounds, 4.7% hits. AID 743279, 2014; in the data active = activity change below about -50%; inconclusive = mostly about -30% to -49%
#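 THP-1 cells pretreated 1 hr with compounds (up to 57.5 uM final), then stimulated with LPS (250 ng/mL final) plus ATP (1.25 mM final); secreted IL-1B measured by AlphaLISA after 16 hr, decreased signal indicating inhibition.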
# HT1080 IDH1KD tx: qHTS for induction of synthetic lethality in tumor cells producing 2HG: qHTS for the HT-1080-IDH1KD cell line. HT-1080 IDH1 knockdown viability, ATP luminescence, 48 h. Potency, µM (series often up to 46.1 µM), inactives show top-dose activity, negative = toxicity, usual class: cytotoxic. 360,000 compounds, 2% hits;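 also: potency is read from the fitted curve at half-maximal effect; 0% = DMSO wells and -100% = cell-free medium wells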
#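 Luminescent ATP read-out (CellTiter-Glo, 10 min at room temperature) after 48 h compound exposure at 37 °C gave viability of IDH1-knockdown HT-1080 cells. Activity was normalised to DMSO and cell-free wells, then fitted as concentration-response curves.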
# HT1080-NT tox: qHTS for induction of synthetic lethality in tumor cells producing 2HG: qHTS for the HT-1080-NT fibrosarcoma cell line; HT-1080-NT fibrosarcoma viability, CellTiter-Glo ATP luminescence, 48 h; Potency, µM (titrated, usually from 46.1 µM), for inactives: at the top dose activity, negative = less viability, actives largely listed as cytotoxic; 360,000 compounds, 1.6% hits; AID 686970, 2013;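 also: NT is the 2HG producing partner of a matched IDH1 knockdown line; potency is read from the fitted curve at half-maximal effect; 0% = DMSO-treated cells and -100% = media-only wells without cells; nearly all actives have a fitted effect of over 55% in size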
#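 Fibrosarcoma NT cells, 750 per well in 5% FBS RPMI, were exposed to compound for 48 hours. Viability: CellTiter-Glo luminescence.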
# TDP1 cell noCPT: qHTS for Inhibitors of human tyrosyl-DNA phosphodiesterase 1 (TDP1): qHTS in cells in absence of CPT; DT40 Tdp1-/- hTDP1 cells, no CPT, ATP luminescence, 48 h; Potency, µM (highest dose often 46.2 µM), without a hit: at the highest dose activity change, negative = growth inhibition, usual class: inhibitors; 420,000 compounds, 15% hits; AID 686978, 2013; also: potency is read from the fitted curve at half-maximal effect; nearly all actives have a fitted effect of over 55% in size
#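 A cellular qHTS used chicken DT40 cells lacking endogenous Tdp1 but carrying stably transfected human TDP1. Compounds were applied without camptothecin, and cell growth kinetics were judged by ATP-dependent luminescence after ≥48 hr.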
# * marks the source's active call; other numbers are inactive results; ? = inconclusive; / = no result given; ! = a repeat was not active. Hits are enriched below; roughly 19% of the tested compounds scored in any of these assays. Unless noted, calls follow the shape of the dose curve; as a rule, active = well fitted curve in the direction sought with a large enough effect; inconclusive = small, poorly fitted or top-dose-only effect, or another doubt; inactive = no such curve, though single readings can be large; an effect the other way counts as inactive or inconclusive. Unless noted, % is scaled to controls: 0 for no effect and ±100 for the full control effect.
SMILES,DT40 TDP1 CPT,IL1B secr inh,HT1080 IDH1KD tx,HT1080-NT tox,TDP1 cell noCPT
COc1cc(C(=O)Sc2ccc(Cl)cc2)cc(OC)c1OC,13µM*,?,?,?,12µM*
CCOC(=O)NC(=O)CSc1nc(-c2ccc(C)c(C)c2)cn1-c1ccccc1,?,-61*,-13%,-10%,?
CN1CCN(C(=O)CCN2C(=O)S/C(=C/c3ccc(Cl)cc3)C2=O)CC1,13µM*,0,10%,21%,13µM*
Clc1ccccc1Nc1nc(-c2ccncc2)nc2ccccc12,29µM*,-2,-8%,-4%,16µM*
CCN1C(=O)C(CC(=O)NCCc2ccccc2)N(NC(=O)c2ccc(Br)cc2)C1=S (centres undefined),?,-12,0%,-13%,21µM*
O=C(CSc1n[nH]c(-c2ccncc2)n1)Nc1ccccc1C(F)(F)F,18µM*,32,5%,6%,10µM*
CC(=O)c1cccc(NS(=O)(=O)c2cc3c(cc2C)NC(=O)CO3)c1,-12%,11,-12%,3%,-3%
CN(CCC1CCOCC1)C(=O)CC1C(=O)NCCN1Cc1ccccc1F (centres undefined),11%,5,-1%,2%,14%
O=[N+]([O-])c1ccc(S(=O)(=O)Nc2nnc(C3CCCCC3)s2)cc1,-25%,11,-7%,-11%,-27%
COc1ccc(N2C(=O)CC(NNC(=O)c3cccnc3)C2=O)cc1 (centres undefined),3%,13,0%,5%,-22%
COc1ccc(CCN2C(=O)N(c3ccc(OC)cc3)C(=O)C2CC(=O)Nc2ccccc2)cc1 (centres undefined),0%,-10,1%,1%,?
O=C(Cn1ccc2ccccc2c1=O)N1CCN(c2cccc(Cl)c2)CC1,-13%,-2,1%,1%,?
O=C(NCC1(c2ccccc2)CCCC1)c1ccco1,-65%,-4,18%,25%,15µM*
CCCNC(=O)C1CN(C(=O)c2nn(Cc3ccccc3)c(=O)c3ccccc23)c2ccccc2O1 (centres undefined),?,-2,2%,-11%,?
CCn1cc(C(=O)N2CCN(c3cccc(Cl)c3)CC2)c2cc(OC)c(OC)cc2c1=O,16µM*,-2,?,?,23µM*
Cc1noc(C)c1C(=O)N1CCN(S(=O)(=O)c2cccc(Cl)c2Cl)CC1,-1%,10,0%,5%,-17%
CSc1ccc(CN2CCC2(C)C(=O)NCc2cccc(C(F)(F)F)c2)cc1 (centres undefined),?,-18,?,?,?
COc1ccc2c(c1)c1nnc(SC(C)C)nc1n2C,2%,/,-3%,3%,?
CCCCNC(=O)C1c2ccccc2OCC(=O)N1CCc1ccccc1 (centres undefined),-26%,11,11%,11%,?
Oc1ccccc1C1C=C(c2ccc3c(c2)OCO3)NC(c2cccc(Cl)c2)N1 (centres undefined),?,/,/,/,13µM*
COc1cccc(CN(C)C(=O)C23CC4CC(CC(NC(C)=O)(C4)C2)C3)c1OC,?,11,3%,2%,-8%
O=C1N=C(N2CCOCC2)S/C1=C\c1ccncc1,-11%,-5,-2%,13%,-16%
Cc1noc(C)c1C(=O)N(C)CC(=O)Nc1ccc(F)c(F)c1F,-3%,0,0%,0%,-2%
COc1ccc(NC(=O)c2c(NCc3cccs3)sc3c2CCCC3)cc1,?,/,/,/,21µM*
CC(=O)c1c(C)oc2ccc(N(C(C)=O)S(=O)(=O)c3ccc(Br)cc3)cc12,?,-1,-18%,-19%,?
SMILES,DT40 TDP1 CPT,IL1B secr inh,HT1080 IDH1KD tx,HT1080-NT tox,TDP1 cell noCPT
O=C(Nc1ccc(Br)cc1)c1cccc(N2C(=O)C3C4C=CC(C4)C3C2=O)c1 (centres undefined),23µM*,-23,-7%,-8%,?
CCN1CCN(Cc2ccc(NC(=O)c3cc(NC(=O)c4cncc(-c5cccs5)c4)cc(OC)c3)cc2C(F)(F)F)CC1,16µM*,-104*!,18µM*,?,7.3µM*
O=C(NC1CCCC1)C(c1ccccc1)N(Cc1ccccc1)C(=O)c1csnn1 (centres undefined),13%,-13,0%,1%,-24%
COc1ccc(-c2nn(-c3ccccc3)cc2C(=O)N(C)CC(=O)Nc2cccc(F)c2)cc1,?,-25,?,-28%,?
COc1ccc(-c2cc(N)n(S(=O)(=O)c3ccc(F)cc3)n2)cc1OC,18µM*,3,0%,-1%,12µM*
CSCCC(NC(=O)c1ccco1)C(=O)NC1CCC(C)CC1 (centres undefined),2%,1,3%,2%,-8%
c1cncc(CNc2nc(-c3cccnc3)nc3ccccc23)c1,?,-5,-12%,1%,0%
COc1ccccc1Cc1nc2ccccc2nc1SCC(=O)NCc1ccc(C)cc1,-8%,/,/,/,1%
COc1ccccc1C(CC(=O)Nc1ccc(C)c(C)c1)c1ccc(OC(C)C)cc1 (centres undefined),?,6,?,?,21µM*
COc1ccccc1N1CCN(C(=O)c2ccccc2N(C)S(=O)(=O)c2ccc(C)cc2)CC1,?,5,6%,-2%,16µM*
COC(=O)C1CCN(C(=O)COC(=O)c2cc(-c3ccccc3)nc3ccc(OC)cc23)CC1,?,-26,-16%,-5%,?
COCCn1c(C)cc(C(=O)COC(=O)c2n[nH]c3ccccc23)c1C,-29%,-4,-15%,-10%,23µM*
CCN(CC)S(=O)(=O)c1cc(NC(=O)Cn2cnc3ccccc3c2=O)ccc1C,?,2,-10%,1%,?
CCOc1ccc(CN2CCN(CCCc3ccccc3)CC2CCO)cc1 (centres undefined),?,-52*,-5%,-15%,?
O=S1(=O)c2cccc3cccc(c23)N1Cc1nnc(-c2ccccc2Br)o1,15µM*,-21,?,-1%,18µM*
N#Cc1cccnc1N1CCN(C(=O)c2cccs2)CC1,18%,-5,2%,13%,-1%
CC1=C(C(=O)OC2CCCCC2)C(c2ccco2)C2=C(CC(C)(C)CC2=O)N1 (centres undefined),18µM*,-14,1%,6%,?

# Screens: PubChem, National Center for Advancing Translational Sciences (NCATS)
